Experimental findings from PubChem BioAssay AID1362 (SRMLSC, 2008) are described below.

The experiment can be described thus: growth inhibition of WT strain, primary screen, mitochondrial fusion inhibitor project, WT and mutant strains, chemical genetic (AID 1362). The following applies: mitochondrial fusion phenotypic screen, at 10 µM.
Setting [1] is: WT strain, growth inhibition, stronger effect = higher value.

Screen size: about 190,000 compounds; about 4,000 (2.1%) were called active. Cut-off read from the data, not from the text of the source: active = inhibition above about 58%; inactive = the rest, inconclusive results apart; tested in S. cerevisiae. The sample as a whole holds a higher share of actives than the screen did.

For orientation: inhibition means the drop in the measured response relative to a control, in per cent. With `Cc1ccc(Nc2ccccc2N)cc1`, the inhibition runs as follows: under setting [1], 48.4% (inactive); (mutant strain inhibition) 33.4%.

As to `COc1cc(/C=N/NC(=O)c2cc(C)n(-c3ccc(F)cc3)c2C)cc(OC)c1O`, the inhibition runs as follows: under setting [1], 1.5% (inactive); (mutant strain inhibition) 1.64%.

For `Cc1ccc(S(=O)(=O)Nc2nc(N)n(-c3ccccc3)n2)cc1`, the inhibition is, setting by setting: under setting [1], -0.46% (inactive); (mutant strain inhibition) 3.67%.

For the compound `CS(=O)(=O)N1CCc2cc(C(=O)Nc3ccccc3)ccc21`, the inhibition runs as follows: under setting [1], -2.67% (inactive); (mutant strain inhibition) -18.5%.

For the compound `CCc1cc(CNC(=O)CC2C(=O)NCCN2CC2CCCCC2)on1` (stereo not given), the inhibition is, setting by setting: under setting [1], 8.17% (inactive); (mutant strain inhibition) -2.22%.

`Cc1ccc(Nc2c(F)c(F)c(F)c(F)c2C(=O)O)c(C)c1`: the inhibition reads like this: under setting [1], -0.48% (inactive); (mutant strain inhibition) -18%.

For the compound `O=C(O)c1ccc(NC(=O)c2cccs2)cc1`, the inhibition runs as follows: under setting [1], -8.36% (inactive); (mutant strain inhibition) 1.63%.

As for `CN(C)S(=O)(=O)N1CCN(c2ccc([N+](=O)[O-])cc2)CC1`, the inhibition under setting [1] is -1.29% (inactive) and the inhibition (mutant strain inhibition) is -1.53%.

Regarding `COc1ccc(NC(=O)C(Br)C(C)C)cc1` (stereo not given), the inhibition runs as follows: under setting [1], -7.51% (inactive); (mutant strain inhibition) 2.44%.

Consider `COc1ccc(C2CC(=O)Nc3sc(=N)c4c(N)c(C#N)c(N)nc4c32)cc1OC` (stereo not given), for which the inhibition is -16.8% (inactive) under setting [1] and -4.44% (mutant strain inhibition).

As to `O=C(NCCN1CCOCC1)Nc1cccc(Cl)c1`, the inhibition is, setting by setting: under setting [1], -7.63% (inactive); (mutant strain inhibition) -3.81%.

Take `CCCCNC(=O)N1CCN(S(C)(=O)=O)CC1`: the inhibition is, setting by setting: under setting [1], 3.54% (inactive); (mutant strain inhibition) 2.85%.

Take `O=C1Nc2ccc([N+](=O)[O-])cc2C1=Nc1cccc(CO)c1`: the inhibition is, setting by setting: under setting [1], 0.18% (inactive); (mutant strain inhibition) 6.98%.

As to `Cc1ccc(NC(=S)N(CCCN2CCCC2)Cc2cccn2Cc2ccc(Cl)cc2)cc1`, the inhibition under setting [1] is 83.8% (active) and the inhibition (mutant strain inhibition) was 31.5%.

Turning to `O=C(N/N=C/c1ccc([N+](=O)[O-])cc1)C(=O)N1CCCC1`, the inhibition is 11.1% (inactive) under setting [1] and 10.6% (mutant strain inhibition).

As for `Cc1ccc(-n2[nH]c(C)c(/C=N/N3C(=O)c4cccc5cccc(c45)C3=O)c2=O)cc1`, the inhibition is, setting by setting: under setting [1], 13.3% (inactive); (mutant strain inhibition) 13%.

As for `O=S(=O)(c1ccc(-c2ccccc2)cc1)N1CCCC1`, the inhibition is -9.92% (inactive) under setting [1] and -14.9% (mutant strain inhibition).

As for `FC(F)(F)c1cc(-c2cccs2)nc(NCc2ccco2)n1`, the inhibition reads like this: under setting [1], 6.76% (inactive); (mutant strain inhibition) 7.71%.

Turning to `COc1ccc(-c2ccc(CCC(=O)O)n2-c2ccc(O)cc2)cc1`, the inhibition was -12.3% (inactive) under setting [1] and -2.11% (mutant strain inhibition).

On to `O=c1c(-c2ccc3c(c2)OCCO3)c(C(F)(F)F)oc2cc(O)cc(O)c12`, for which the inhibition is 70.7% (active) under setting [1] and 42.8% (mutant strain inhibition).

Take `O=C(O)/C=C/c1ccc(S(=O)(=O)N2CCCCCC2)cc1`: the inhibition reads like this: under setting [1], -9.59% (inactive); (mutant strain inhibition) 10.2%.

Turning to `COc1cc(NS(=O)(=O)c2ccccc2)ccc1-n1nc(C)cc1C`, the inhibition was -33.7% (inactive) under setting [1] and 2.02% (mutant strain inhibition).

Regarding `O=C(NCc1ccccc1Cl)C1CCCO1` (stereo not given), the inhibition under setting [1] was -11.3% (inactive) and the inhibition (mutant strain inhibition) was 7.12%.

Consider `Fc1ccc(Cn2nnnc2C(c2cccs2)N2CCCCCC2)cc1` (stereo not given), for which the inhibition runs as follows: under setting [1], 62.9% (active); (mutant strain inhibition) 11.4%.

On to `COCCN(CCOC)S(=O)(=O)c1ccc(/C(O)=C(\C#N)c2nc3ccccc3[nH]2)cc1`, for which the inhibition runs as follows: under setting [1], -0.78% (inactive); (mutant strain inhibition) -1.8%.

`Cc1cc(C)n2nc(SCC(=O)NC(=O)NCc3ccco3)nc2n1`: the inhibition runs as follows: under setting [1], 8.54% (inactive); (mutant strain inhibition) 10.4%.

Take `O=c1cc(CSc2ccc(Cl)cc2)nc(N2CCOCC2)[nH]1`: the inhibition runs as follows: under setting [1], 10.4% (inactive); (mutant strain inhibition) -7.43%.

In the case of `CCC(=O)N(Cc1cc2ccccc2[nH]c1=O)c1ccc(OC)cc1`, the inhibition by setting is: under setting [1], -16% (inactive); (mutant strain inhibition) 1.27%.

On to `Cc1[nH]n(-c2cccc(Cl)c2)c(=O)c1-c1ccc(Cl)cc1`, for which the inhibition under setting [1] was 81.8% (active) and the inhibition (mutant strain inhibition) was 74.9%.

As for `CCOc1ccccc1Oc1cn[nH]c1-c1ccc(OC)cc1O`, the inhibition was 61.8% (active) under setting [1] and 25.6% (mutant strain inhibition).

On to `Cc1cccc(NC(=O)c2sc(-c3ccccc3)nc2-c2ccc([N+](=O)[O-])cc2)c1`, for which the inhibition was 2.52% (inactive) under setting [1] and -6.51% (mutant strain inhibition).

For the compound `Cc1ccc2c(c1)C1CN(C)CCC1N2C(=O)c1ccccc1NS(=O)(=O)c1ccc(F)cc1C` (stereo not given), the inhibition is, setting by setting: under setting [1], -2.24% (inactive); (mutant strain inhibition) -7.82%.

Take `NS(=O)(=O)c1ccc(N2C(=O)C3C4CC(C(Br)C4Br)C3C2=O)cc1` (stereo not given): the inhibition is -2.55% (inactive) under setting [1] and -12.2% (mutant strain inhibition).

Consider `O=C(CS(=O)(=O)Cc1ccccc1)Nc1cccnc1`, for which the inhibition is 90.1% (active) under setting [1] and 19.3% (mutant strain inhibition).

Turning to `Cc1ccc(Nc2nnc(SCC(=O)c3cc4ccccc4o3)s2)cc1C`, the inhibition was 0.56% (inactive) under setting [1] and 20.2% (mutant strain inhibition).

As for `O=C(CCc1ccccc1)NCc1cccnc1`, the inhibition was -0.16% (inactive) under setting [1] and 17.5% (mutant strain inhibition).

As to `c1ccc2c(CSCc3nc4ccccc4[nH]3)cccc2c1`, the inhibition runs as follows: under setting [1], 74.6% (active); (mutant strain inhibition) 69.3%.

As to `O=C(c1ccco1)N1CCN(c2cccc(Cl)c2)CC1`, the inhibition is 7.68% (inactive) under setting [1] and -0.39% (mutant strain inhibition).

Turning to `CCCC1CCC(=NNC(=S)NCCc2ccccc2)CC1` (stereo not given), the inhibition under setting [1] was 66.8% (active) and the inhibition (mutant strain inhibition) is 40.1%.

`CCCC(=O)Nc1nnc(-c2ccccc2)o1`: the inhibition was -6.78% (inactive) under setting [1] and 13.2% (mutant strain inhibition).

Turning to `Fc1ccc(N2N=C(c3cccs3)CC2c2ccco2)c(F)c1` (stereo not given), the inhibition reads like this: under setting [1], 70.8% (active); (mutant strain inhibition) 10.1%.

`CS(=O)(=O)N(CC(=O)N/N=C/c1ccccn1)c1ccc(Oc2ccccc2)cc1`: the inhibition is 13% (inactive) under setting [1] and 10.6% (mutant strain inhibition).

On to `CC1CCN(C(=S)c2cccc([N+](=O)[O-])c2)CC1`, for which the inhibition reads like this: under setting [1], 7.85% (inactive); (mutant strain inhibition) 23%.

For `COc1ccc(NC(=O)c2ccccc2CC[N+](=O)[O-])cc1`, the inhibition was 1.85% (inactive) under setting [1] and 1.42% (mutant strain inhibition).

Consider `COc1ccc(NS(=O)(=O)c2ccc(O)c(C(=O)OCC(=O)NC3CCCCC3)c2)cc1`, for which the inhibition by setting is: under setting [1], -15% (inactive); (mutant strain inhibition) 17.3%.

On to `Cc1nc(C)c(C(=O)N(c2ccc(C)c(C)c2)C(C(=O)NCc2ccco2)c2ccccc2)s1` (stereo not given), for which the inhibition reads like this: under setting [1], 16.8% (inactive); (mutant strain inhibition) 9.51%.

Regarding `Cn1c(SCc2c(F)cccc2Cl)nnc1-c1cnccn1`, the inhibition runs as follows: under setting [1], 4.78% (inactive); (mutant strain inhibition) -6.62%.

Take `CCCCN(CC(=O)NC(C)(C)C)C(=O)C(=O)Nc1ccc2c(c1)OCCO2`: the inhibition is -14.6% (inactive) under setting [1] and 11% (mutant strain inhibition).

On to `c1ccc(-c2cn3cccnc3n2)cc1`, for which the inhibition was 7.76% (inactive) under setting [1] and -1.07% (mutant strain inhibition).

Take `COc1cccc(CC2(CO)CCCN(Cc3nc(-c4cccs4)oc3C)C2)c1` (stereo not given): the inhibition was 19.9% (inactive) under setting [1] and 6.17% (mutant strain inhibition).

Consider `COC(=O)C1=C(Nc2ccc(OC)cc2)C=C(C)C(C(=O)OC)C1c1ccc(C)cc1` (stereo not given), for which the inhibition reads like this: under setting [1], 11.5% (inactive); (mutant strain inhibition) 5.72%.

`COc1ccnc(Oc2ccccc2)c1-c1ncn[nH]1`: the inhibition runs as follows: under setting [1], 3.65% (inactive); (mutant strain inhibition) 2.35%.

Consider `Cc1cc(C)c2nc(NC(=O)c3ccc4c(c3)OCO4)sc2c1`, for which the inhibition is 14.1% (inactive) under setting [1] and -21.7% (mutant strain inhibition).

As to `O=[N+]([O-])c1ccc(Oc2ccc(F)cc2Br)c2ccncc12`, the inhibition is 68.7% (active) under setting [1] and 58.1% (mutant strain inhibition).

As for `COCCCNC(=S)NCCNc1nc2cc(C)c(C)cc2cc1C#N`, the inhibition runs as follows: under setting [1], 7.68% (inactive); (mutant strain inhibition) 10.7%.

With `COc1cc(NC(=S)NCCSc2ccc(C)cc2)cc(OC)c1`, the inhibition is 71.4% (active) under setting [1] and 51.4% (mutant strain inhibition).

For the compound `CCn1nc(C)cc1C(=O)N1CCCC(C(=O)c2cccc(OC)c2)C1` (stereo not given), the inhibition runs as follows: under setting [1], -20.3% (inactive); (mutant strain inhibition) 1.68%.

With `CCc1ccccc1NC(=O)/C(=C/c1ccccc1)c1ccccc1`, the inhibition reads like this: under setting [1], 64.8% (active); (mutant strain inhibition) 9.35%.

For the compound `CCc1ccccc1NC(=O)c1cccs1`, the inhibition is, setting by setting: under setting [1], 2.87% (inactive); (mutant strain inhibition) -2.72%.

Consider `Cc1ccc(S(=O)(=O)N(C)CC(=O)OCC(=O)N2CC(=O)Nc3ccccc32)cc1`, for which the inhibition reads like this: under setting [1], -2.48% (inactive); (mutant strain inhibition) -6.41%.

As to `NS(=O)(=O)c1ccc(NC(=S)NC(=O)c2cccnc2)cc1`, the inhibition is, setting by setting: under setting [1], -6.97% (inactive); (mutant strain inhibition) -10.8%.

Turning to `O=C(CN1CCCCCC1)NCCN1C(=O)S/C(=C\c2ccccc2Cl)C1=O`, the inhibition reads like this: under setting [1], 2.91% (inactive); (mutant strain inhibition) -4.16%.

Regarding `Cc1ccc(C)c(-n2ccnc2SCC(N)=O)c1`, the inhibition by setting is: under setting [1], 5.62% (inactive); (mutant strain inhibition) 13.6%.

Turning to `CCCCc1nc(NCCN)c(C#N)c2c1CSC(C)(C)C2`, the inhibition under setting [1] was 85.3% (active) and the inhibition (mutant strain inhibition) worked out at 31.7%.

`CCN(CC)CCNC(=O)c1ccc(NS(=O)(=O)c2ccc3c(c2)OCCO3)cc1`: the inhibition is -8.91% (inactive) under setting [1] and 1.15% (mutant strain inhibition).

`O=C(O)c1ccc(N/N=C/c2cn(-c3ccccc3)nc2-c2cccs2)cc1`: the inhibition is, setting by setting: under setting [1], 25% (inactive); (mutant strain inhibition) 5.64%.

Take `COc1cc(C)c(Cl)cc1S(=O)(=O)n1ccnc1`: the inhibition reads like this: under setting [1], 3.86% (inactive); (mutant strain inhibition) -5.05%.

Turning to `COc1ccc(/C=C/C(=O)OCC(=O)Nc2cccc(Oc3ccccc3)c2)c(OC)c1`, the inhibition was 7.56% (inactive) under setting [1] and 8.13% (mutant strain inhibition).

Consider `COc1ccc(Br)cc1CN(C)CC(=O)Nc1cc(Cl)cc(Cl)c1`, for which the inhibition reads like this: under setting [1], 64.1% (active); (mutant strain inhibition) -2.55%.

Regarding `Cc1cccc(C)c1NC(=O)Nc1ccccc1-n1ccnc1`, the inhibition reads like this: under setting [1], 0.23% (inactive); (mutant strain inhibition) 6.61%.
